# Values joined by “and” are separate entries in the source; they are usually repeats but may differ in a detail not shown here. Equal entries are not always repeated. About 4,000 (25%) of roughly 16,000 compounds were called active. About 26% were inconclusive and are not listed. The list is a sample of the results. Values without a mark were called inactive. Calls follow the shape of the dose curve; as a rule, active = well fitted curve in the direction sought with a large enough effect; inconclusive = small, poorly fitted or top-dose-only effect, or effect the other way; inactive = no such curve, though single readings can be large or run the other way.
# Target: Cytochrome P450 2C9 (Homo sapiens) (UniProt P11712)
# Test: Cytochrome panel assay with activity outcomes
# Settings: recombinant CYP, pro-luciferin dealkylation, luminescence, p450-cyp2c9; series mostly up to 57.1 µM
# % is scaled to controls: 0 for no effect and ±100 for the full control effect.
# Chain of Cytochrome P450 2C9 (Homo sapiens) (P11712 whole entry, looked up): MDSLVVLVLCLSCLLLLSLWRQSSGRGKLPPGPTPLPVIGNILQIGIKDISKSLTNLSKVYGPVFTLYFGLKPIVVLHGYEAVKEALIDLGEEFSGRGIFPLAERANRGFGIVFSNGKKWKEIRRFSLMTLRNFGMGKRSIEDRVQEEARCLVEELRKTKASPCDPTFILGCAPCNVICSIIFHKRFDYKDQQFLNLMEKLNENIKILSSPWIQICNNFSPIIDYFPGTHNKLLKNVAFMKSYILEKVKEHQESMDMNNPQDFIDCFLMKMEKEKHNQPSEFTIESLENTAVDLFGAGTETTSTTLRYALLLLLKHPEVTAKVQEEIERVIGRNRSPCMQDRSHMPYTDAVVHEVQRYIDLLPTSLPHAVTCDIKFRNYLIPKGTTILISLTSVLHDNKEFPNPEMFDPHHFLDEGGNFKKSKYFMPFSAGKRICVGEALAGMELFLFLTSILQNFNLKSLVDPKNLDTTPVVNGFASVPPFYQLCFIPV
SMILES,AC50,"activity, negative = inhibition"
COc1ccc(-n2c(C)nn(C)c2=O)cc1,inactive,–
O=C(Nc1ccc(-c2csc(-c3ccccc3)n2)cc1)c1ccccc1Cl,inactive,–
CC(C)C[C@H](NC(=O)[C@@H](O)[C@@H](N)Cc1ccccc1)C(=O)O,inactive,–
C[C@@H]1O[C@H]2C3=C(C(=O)[C@H]4O[C@@H]4[C@H]3O)[C@@H]1[C@@H]1[C@@H](C)OC=C3[C@H](O)[C@H]4O[C@@H]4/C(=N\OCc4ccccc4)[C@]312,–,-27.9% [at 11.4 µM]
O=C(Nc1cccc(-c2cn3cccnc3n2)c1)c1ccco1,12.6 µM (active),–
N#CCCn1c(=O)c(-c2cc(F)cc(F)c2)nc2cnc(N3CCOCC3)nc21,inactive,–
N#Cc1cccc(-c2cncnc2NCc2cccnc2)c1,–,6.75% [at 2.29 µM]
CO[C@H]1COC(=O)[C@H](C)NC(=O)C/C=C\[C@@H](C)[C@H](OC)COC(=O)[C@@H](OCc2ccccc2)/C=C\[C@@H]1C,–,-13.3% [at 11.4 µM]
O=C(CSCc1ccccc1)Nc1cccc(C(=O)Nc2ccccc2C(=O)O)c1,0.447 µM (active),–
CO[C@H]1COC(=O)[C@H]2CCCN2C(=O)[C@@H](C)COC(=O)C/C=C\[C@@H]1C,–,7.11% [at 11.4 µM]
O=C(C1CCCN(S(=O)(=O)c2cccc3nsnc23)C1)N1CC=C(c2ccccc2)CC1 (centres undefined),1.41 µM (active),–
Cc1ccc(S(=O)(=O)N2CCC(C(=O)O)(c3ccccc3)CC2)cc1,–,-9.94% [at 11.4 µM]
CCNc1ncc2nc(CCc3ccccc3)c(=O)n(Cc3ccc(F)cc3)c2n1,inactive,–
O=C1c2cccnc2C(O)N1C1CCCCC1 (centres undefined),inactive,–
O=C1C(O)=C(O)C(=O)C(O)=C1O,–,3.72% [at 25.6 µM]
CCn1c(CNC(=O)COc2ccc(C(C)C)cc2)nnc1SCC(=O)Nc1cc(F)ccc1C,inactive,–
C/C(=N\Nc1nnc(-c2ccccc2)c(-c2ccccc2)n1)c1cccc([N+](=O)[O-])c1,20 µM (active),–
CCC(Sc1nc2n[nH]c(C)c2c(=N)n1-c1cccc(Cl)c1)C(=O)NCCOC (centres undefined),4.47 µM (active),–
Cn1c(=O)n(C)c2cc(/C=N/n3cnnc3)ccc21,2.24 µM (active),–
COc1ccccc1CN1CCCC2(CCN(C(=O)c3ccco3)CC2)C1,inactive,–
CC(C)CN1CCCC2(CCN(C(=O)c3cccn3C)CC2)C1,inactive,–
COc1ccccc1CN1CCC2(CC1)CCN(S(=O)(=O)c1ccccc1)CC2,inactive,–
COC(=O)C1=C(C)Nc2ncnn2C1c1cccnc1 (centres undefined),inactive,–
Cc1c(Cl)cccc1Nc1ccccc1C(=O)O,3.16 µM (active),–
Nc1ncnc2c1ncn2[C@H]1O[C@@H](C(=O)O)[C@@H](O)[C@H]1O,–,20% [at 11.4 µM]
COC(=O)C1(C)C=C2C(=C(c3ccccc3)C(=O)C2C)CN1 (centres undefined),10 µM (active),–
CCn1c(SCC(=O)NC2CCCCC2)nc2c(c1=O)SC(C)C2 (centres undefined),inactive,–

SMILES,AC50,"activity, negative = inhibition"
FC(F)Sc1ccc(N=C2NN=C(c3ccc4c(c3)OCCO4)CS2)cc1,22.4 µM (active),–
CCn1c(SCC(=O)Nc2ccccc2C(=O)OC)nnc1-c1ccc(N)cc1,22.4 µM (active),–
Cc1ccccc1CSc1nnc(-c2cccs2)n1Cc1ccco1,11.2 µM (active),–
NC(N)=N[C@@H]1C(O)[C@H](N=C(N)N)[C@@H](O)C(O)[C@H]1O (some centres undefined),–,13.6% [at 11.4 µM]
Cn1nccc1C(=O)Nc1ccc(Cl)cc1,inactive,–
O=C1C[C@@H](O)[C@@H](O)[C@H]2[C@@H]3C(=O)N(C4CCCCC4)C(=O)[C@@H]3CC[C@H]12,–,14.6% [at 11.4 µM] and -0.457% [at 11.4 µM] and -8.99% [at 11.4 µM]
c1cc(CN2CCCCC2)cc(OCCCNc2nc3ccccc3s2)c1,inactive,–
NCCCCNS(=O)(=O)c1ccc2c(Cl)cccc2c1,2 µM (active),–
Nc1cc(-c2nn[nH]n2)ccc1F,12.6 µM (active),–
Oc1c(Br)cc(Br)cc1CN(Cc1cc(Br)cc(Br)c1O)C1CCCCC1,–,-21.2% [at 11.4 µM]
O=S(=O)(Nc1ccc(Cc2ccncc2)cc1)c1ccc(Br)cc1,0.0141 µM (active),–
CCCn1c(C)nc2c(c1=O)c1nc3ccccc3nc1n2CCC1=CCCCC1,5.62 µM (active),–
Oc1c(CN2CCCCC2)cc(Br)c2cccnc12,inactive,–
Cc1noc(NS(=O)(=O)c2ccc(N)cc2)c1C,–,2.14% [at 25.6 µM]
CCC(=O)NC(NCC1CCCO1)C(Cl)(Cl)Cl (centres undefined),inactive,–
CCCOc1ccccc1-c1nc2n[nH]nc2c(=O)[nH]1,inactive,–
Clc1ccc(CSC2=NCCN2)cc1Cl,–,9.47% [at 11.4 µM]
O=C(CSc1nc2ccccc2c2ccccc12)c1ccccc1,–,-1.33% [at 11.4 µM]
COc1ccc(C(=O)c2ccccc2)c(O)c1,inactive,–
CO[C@@H]1COC(=O)C/C=C\[C@@H](C)[C@H](OC)COC(=O)[C@H](COCc2ccccc2)NC(=O)C/C=C\[C@H]1C,–,3.17% [at 11.4 µM]
Oc1c(Br)cc(CN(Cc2cc(Br)c(O)c(Br)c2)C2CCCCC2)cc1Br,2.51 µM (active),–
CC(NC(=O)CN1CCCC1)C12CC3CC(CC(C3)C1)C2 (centres undefined),inactive,–
CCCN1CCN(C(=O)CN2C(=O)CC(C)(C)S(=O)(=O)c3ccccc32)CC1,inactive,–
Cc1ccc(S(=O)(=O)N[C@H](C(=O)N2CCC(C(=O)NCC(=O)O)CC2)C(C)C)cc1,inactive,–
COc1cccc(C(=O)N(C)c2nnc(-c3ccncc3)s2)c1,2 µM (active),–
Br/C(=N\Nc1nn[nH]n1)c1ccncc1,–,-3.74% [at 11.4 µM]
Cc1cnc(CNc2ncncc2-c2ccccc2CN(C)C)cn1,–,20.8% [at 2.29 µM]
